Source: ChEMBL document CHEMBL2218924, “A broad activity screen in support of a chemogenomic map for kinase signalling research and drug discovery” (Biochem J, 2013)

Target: G protein-coupled receptor kinase 5 (Homo sapiens) (UniProt P34947)
Conditions: at 1 µM

Sequence of G protein-coupled receptor kinase 5 (Homo sapiens) (P34947 whole entry, looked up): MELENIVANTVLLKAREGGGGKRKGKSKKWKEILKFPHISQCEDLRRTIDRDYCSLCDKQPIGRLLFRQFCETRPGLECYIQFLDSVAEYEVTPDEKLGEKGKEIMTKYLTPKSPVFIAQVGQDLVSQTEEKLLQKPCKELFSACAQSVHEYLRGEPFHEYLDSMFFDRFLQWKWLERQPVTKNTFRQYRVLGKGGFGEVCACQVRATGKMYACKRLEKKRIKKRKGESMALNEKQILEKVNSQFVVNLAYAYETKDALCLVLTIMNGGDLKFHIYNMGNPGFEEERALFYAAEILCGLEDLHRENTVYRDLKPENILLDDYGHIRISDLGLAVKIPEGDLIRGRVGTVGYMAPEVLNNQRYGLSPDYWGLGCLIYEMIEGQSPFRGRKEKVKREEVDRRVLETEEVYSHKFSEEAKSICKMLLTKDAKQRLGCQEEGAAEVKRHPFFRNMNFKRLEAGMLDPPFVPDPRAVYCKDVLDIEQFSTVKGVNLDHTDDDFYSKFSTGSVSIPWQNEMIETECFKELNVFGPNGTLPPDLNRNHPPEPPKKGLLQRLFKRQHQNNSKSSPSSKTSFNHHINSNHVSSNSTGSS

Row | SMILES | residual activity
1 | O=C1NC(=O)c2c1c1c3ccccc3[nH]c1n1cncc21 | 83%
2 | CO[C@H]1C[C@@H]2CC[C@@H](C)[C@@](O)(O2)C(=O)C(=O)N2CCCC[C@H]2C(=O)O[C@H]([C@H](C)C[C@@H]2CC[C@@H](O)[C@H](OC)C2)CC(=O)[C@H](C)/C=C(\C)[C@@H](O)[C@@H](OC)C(=O)[C@H](C)C[C@H](C)/C=C/C=C/C=C/1C | 95%
3 | O=C1NC(=O)c2cc(Nc3ccc(F)cc3)c(Nc3ccc(F)cc3)cc21 | 104%
4 | CCCCc1c(-c2ccc(O)cc2)[nH]c2nccnc12 | 93%
5 | CC#CC(=O)Nc1cc2c(Nc3ccc(F)c(Cl)c3)ncnc2cn1 | 100%
6 | Cc1ccc(NC2=CC(=O)c3sc(C)nc3C2=O)cc1 | 93%
7 | O=[N+]([O-])c1ccc(-c2nc(-c3ccc(F)cc3)c(-c3ccncc3)[nH]2)cc1 | 101%
8 | COc1cc2ncnc(N3CCN(C(=O)Nc4ccc(Oc5ccccc5)cc4)CC3)c2cc1OC | 95%
9 | O=c1c2ccccc2[nH]c(=S)n1CCN1CCC(=C(c2ccc(F)cc2)c2ccc(F)cc2)CC1 | 101%
10 | c1ccc(-c2n[nH]cc2-c2ccnc3ccccc23)nc1 | 103%
11 | O=c1cc(N2CCNCC2)oc2c(-c3ccccc3)cccc12 | 81%
12 | COc1cccc(-c2cc(=O)c3ccccc3o2)c1N | 100%
13 | CC(=O)O/N=C1\C(=C2\C(=O)Nc3cc(Br)ccc32)Nc2ccccc21 | 98%
14 | CO[C@H]1[C@@H](OC)C[C@H](C)[C@@H](OC)C2=CC(=O)C=C(NC(=O)/C(C)=C/C=C/[C@H](OC)[C@@H](OC(N)=O)/C(C)=C/[C@@H]1C)C2=O | 70%
